In PubChem BioAssay:

Key:
[1] = system: Human papillomavirus type 1a protein E7 (residues 44-93); experiment: small molecules binding HPV E7 44-93 – biochemical, small-molecule microarray, residues 44-93, 635 nm fluorescence, primary screen (AID 1108); details: fluorescence 635 nm, higher = more signal;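 note: E7 fragment applied at 1 µg/mL in TBST for 1 h at 4 C; score combines spot fluorescence with its signal to noise ratio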
[2] = hepatitis C replication reporter changes, two-sided – Huh7 cells, luciferase reporter, HCV replication inhibitor project, primary screen (AID 1109); details: Huh7 HCV replicon luciferase reporter, 48 h; higher = more signal;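 note: huh7 hepatoma cells harbouring a luciferase neomycin HCV replicon reporter; luciferase luminescence as measure of HCV replicon replication; test concentration not given here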
[3] = target: Left-right determination factor 2 (Homo sapiens) (UniProt O00292); experiment: small molecules binding LEFTY2 protein – biochemical, small-molecule microarray, 635 nm fluorescence scan, primary screen (AID 1110); details: higher = more signal
[4] = target: Calmodulin-1 (Homo sapiens) (UniProt P0DP23); experiment: small molecules binding calmodulin-1 with EGTA – biochemical, small-molecule microarray, Cy5-labelled CALM1, profiling panel (AID 1111); details: Cy5-CALM1 binding fluorescence, higher = more signal;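 note: labelled calmodulin applied in Tris saline Tween buffer holding calcium plus EGTA and DTT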
[5] = target: Calmodulin-1 (Homo sapiens) (UniProt P0DP23); experiment: small molecules binding Ca-loaded calmodulin-1 – biochemical, small-molecule microarray, Cy5-labelled CALM1, plus calcium, artefact control for SMM control-protein annotation, profiling panel (AID 1112); details: Cy5-CALM1 binding fluorescence, higher = more signal;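 note: score merges spot fluorescence with signal to noise from triplicate slides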
[6] = probe aWnt5a binding to arrayed compounds – biochemical, biotinylated probe, 635/667 nm fluorescence, primary screen (AID 1113); details: small-molecule microarray, higher = more signal;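 note: score merges 667 nm fluorescence intensity with signal-to-noise per printed feature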
[7] = probe aShh binding to arrayed compounds – biochemical, biotinylated probe, 635/667 nm fluorescence, primary screen (AID 1114); details: small-molecule microarray, higher = more signal;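 note: probe is biotin-labelled aShh protein from a stem cell growth factor screen; measures binding of labelled protein to compounds printed on the slide; score merges feature fluorescence at 667 nm with signal-to-noise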
[8] = probe aNog binding to arrayed compounds – biochemical, biotinylated probe, 635/667 nm fluorescence, primary screen (AID 1115); details: small-molecule microarray, higher = more signal;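 note: probe is biotinylated aNog protein used at 0.15 µg/mL for 1 h at 4 C; z-score combines 667 nm fluorescence of each spot with its signal to noise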
[9] = target: Torsin-1A-interacting protein 1 (Homo sapiens) (UniProt Q5JTV8); experiment: compound microarray binding of lysate hLAP1 – cell lysate, small-molecule microarray, COS7 lysate, 635/667 nm fluorescence, primary screen (AID 1116); details: 635 nm fluorescence, higher = more signal
[10] = target: Alpha-bungarotoxin (Bungarus multicinctus) (UniProt P60615); experiment: compounds binding labelled alpha-BTX control protein – biochemical, small-molecule microarray, Alexa647 label, 635/667 nm fluorescence, artefact control for SMM control protein annotation, profiling panel (AID 1117); details: alpha-BTX-A647 binding fluorescence, higher = more signal
Sequence of Alpha-bungarotoxin (Bungarus multicinctus) (P60615 whole entry, looked up): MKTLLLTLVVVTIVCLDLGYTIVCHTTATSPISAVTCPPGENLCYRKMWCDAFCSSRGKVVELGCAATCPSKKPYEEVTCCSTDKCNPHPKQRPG

Sequence of Torsin-1A-interacting protein 1 (Homo sapiens) (Q5JTV8 whole entry, looked up): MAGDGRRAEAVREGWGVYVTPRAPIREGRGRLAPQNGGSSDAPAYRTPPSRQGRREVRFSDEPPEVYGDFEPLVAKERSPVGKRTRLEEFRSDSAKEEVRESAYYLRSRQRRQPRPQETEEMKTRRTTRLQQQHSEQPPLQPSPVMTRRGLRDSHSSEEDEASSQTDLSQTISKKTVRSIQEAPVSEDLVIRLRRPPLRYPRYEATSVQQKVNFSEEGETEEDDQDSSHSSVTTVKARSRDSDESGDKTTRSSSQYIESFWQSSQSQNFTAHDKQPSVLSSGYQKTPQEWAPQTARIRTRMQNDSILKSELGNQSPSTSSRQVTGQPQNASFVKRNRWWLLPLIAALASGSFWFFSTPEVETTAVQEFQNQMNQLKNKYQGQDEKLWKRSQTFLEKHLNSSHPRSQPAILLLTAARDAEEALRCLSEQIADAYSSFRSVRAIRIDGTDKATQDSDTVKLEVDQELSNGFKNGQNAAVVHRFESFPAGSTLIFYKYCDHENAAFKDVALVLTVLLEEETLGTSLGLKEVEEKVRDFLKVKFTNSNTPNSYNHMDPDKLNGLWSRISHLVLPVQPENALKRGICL
Sequence of Left-right determination factor 2 (Homo sapiens) (O00292 whole entry, looked up): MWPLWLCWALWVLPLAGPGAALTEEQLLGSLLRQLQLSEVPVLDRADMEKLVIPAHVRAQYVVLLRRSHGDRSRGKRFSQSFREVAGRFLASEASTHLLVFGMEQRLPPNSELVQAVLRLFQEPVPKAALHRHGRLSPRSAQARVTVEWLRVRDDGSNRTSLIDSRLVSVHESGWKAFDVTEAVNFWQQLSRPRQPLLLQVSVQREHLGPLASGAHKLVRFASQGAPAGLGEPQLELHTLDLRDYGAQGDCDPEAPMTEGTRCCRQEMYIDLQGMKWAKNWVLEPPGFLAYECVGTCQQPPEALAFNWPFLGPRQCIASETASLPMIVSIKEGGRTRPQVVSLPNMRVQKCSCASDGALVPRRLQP

| Compound | composite z-score [1] | z-score [2] | composite z-score [3] | composite z-score [4] | composite z-score [5] | composite z-score [6] | composite z-score [7] | composite z-score [8] | composite z-score [9] | composite z-score [10] |
| --- | --- | --- | --- | --- | --- | --- | --- | --- | --- | --- |
| C=CCOC(=O)[C@H]1[C@@H]2C(=O)O[C@@H](c3ccccc3)[C@@H](c3ccccc3)N2[C@@H](c2ccc(OCCOC(=O)[C@@H]3C[C@@H]4C(=O)N5CCC[C@H]5C(=O)N4[C@@H]3c3ccc(O)cc3)cc2)[C@]12C(=O)Nc1ccccc12 | 1.4 | -1.81 | 0.677 | 0.823 | 0.0257 | -0.1 | 0.0121 | -0.467 | 0.808 | 1.18 |
| CCCCCCc1nc(CCCc2cc3c(c(CCCCCC)n2)[Si](C(C)C)(C(C)C)OC3)cc2c1[Si](C(C)C)(C(C)C)OC2 | -0.893 | -3.46 | -0.116 | -0.63 | -0.0511 | -0.1 | 0.214 | -0.303 | -0.386 | -0.325 |
| O=C1C2C=CC(C(O)c3ccc(F)cc3)N(Nc3ccccc3)C2C(=O)N1c1ccccc1 (stereo not given) | 1.42 | -0.379 | -0.238 | 0.691 | 0.619 | 0.0597 | -0.289 | 0.195 | 0.691 | 1.97 |
| C=CCOC(=O)[C@H]1[C@@H]2C(=O)O[C@@H](c3ccccc3)[C@@H](c3ccccc3)N2[C@@H](c2ccc(OCCOC(=O)[C@@H]3C[C@@H]4C(=O)NCC(=O)N4[C@@H]3c3ccc(O)cc3)cc2)[C@]12C(=O)Nc1ccccc12 | 0.919 | -1.34 | 0.733 | 0.325 | 0.0637 | -0.0573 | -0.0192 | -0.0216 | 0.609 | -0.195 |
| COc1ccc(C#Cc2ccc3c(c2)[C@]2(C(=O)N3)[C@H](C(=O)NC[C@H](O)c3ccccc3)[C@H]3C(=O)O[C@H](c4ccccc4)[C@H](c4ccccc4)N3[C@@H]2c2ccccc2OCCO)cc1 | 0.272 | -2.86 | 0.5 | 1.08 | 0.243 | 0.0229 | 0.232 | 0.325 | 0.967 | 1.22 |
| C=C(COC)C(=O)CC[C@@H](OC(=O)c1cccnc1)c1ccc(CO)o1 | 0.369 | -0.778 | 0.355 | -0.0743 | -0.116 | -0.1 | -0.0977 | 0.094 | 0.424 | 0.285 |
| COC(=O)[C@@]1(Cc2ccc(OC)cc2)[C@H]2c3cc(C(=O)N4CCCC4)n(CCc4c[nH]c5cc(F)ccc45)c3C[C@H]2CN1C(=O)c1ccccc1 | 0.991 | -1.89 | 0.259 | 2.73 | 1.07 | 0.168 | 0.265 | 2.06 | 2.94 | 1.42 |
| CCCCCN1CC=CC23O[C@@H]4C=CCOC(=O)[C@@H]4[C@H]2C(=O)N(CCCO)[C@@H]3C1=O (stereo not given in full) | 1.35 | -0.538 | -0.642 | -0.568 | 0.487 | -0.204 | -0.0709 | 0.0707 | 2.65 | -0.339 |
| Cc1ccc([C@H]2[C@H](C(=O)O)[C@H](Sc3ccccc3)[C@@H](C(C)C)N2S(=O)(=O)c2ccc(C)cc2)cc1 | 1.41 | -0.981 | 0.314 | 1.36 | 0.904 | 0.0718 | -0.0709 | -0.528 | 0.759 | 0.715 |
| CCCCC=C[C@@H](NC(=O)c1ccc(C(=O)OC)cc1)c1ccccc1 | 1.1 | -1.36 | 0.107 | 0.168 | -0.128 | -0.15 | 0.0711 | 0.122 | 0.0279 | 0.926 |
| CC(C)=CCCC(C)=CC(O)C1C=CC2C(=O)N(c3ccccc3)C(=O)C2N1Nc1ccccc1 (stereo not given) | 0.704 | -0.517 | 0.12 | 2.23 | 1.18 | 0.139 | 0.393 | 1.88 | 1.03 | 2.95 |
| COCCCNC(=O)[C@@]1(CCC(=O)OC(C)(C)C)N=C(c2ccc(OCCCO)cc2)O[C@H]1c1ccccc1CN=[N+]=[N-] | 1.49 | 0.43 | -0.139 | 1.39 | 0.854 | 0.112 | 0.0898 | 1.36 | 2.28 | 2.19 |
| COCC(=C=CC[C@@H](O)c1ccc(CO)o1)CCO | -0.494 | -0.711 | 0.744 | -0.699 | -0.662 | -0.124 | -0.217 | -0.387 | 2.23 | -0.0933 |
| CC1CC/C=C\[C@H]2OC34C=CCN(Cc5ccccc5)C(=O)[C@H]3N(CCCCCO)C(=O)[C@@H]4C2C(=O)O1 (stereo not given in full) | -0.853 | 0.28 | -0.918 | -0.457 | 0.163 | -0.0981 | -0.345 | -0.0704 | 1.04 | 1.39 |
| COc1cc2c(cc1O)C(C)N(Cc1cccc(OC(F)(F)F)c1)CC2 (stereo not given) | 1.37 | -0.815 | -0.442 | 0.854 | 0.938 | -0.0445 | 0.0326 | 0.582 | 1.67 | 0.514 |
| O=C1OCCC/C=C\[C@H]2OC34C=CCN(Cn5nnc6ccccc65)C(=O)[C@H]3N(CCCCCO)C(=O)[C@@H]4C12 (stereo not given in full) | -0.921 | 0.0311 | -1.5 | -0.709 | -0.388 | -0.175 | -0.0035 | -0.0894 | -0.118 | -0.697 |
| O=c1cccc(C=Cc2ccccc2)o1 | -0.64 | -0.854 | -1.31 | -0.471 | -0.274 | -0.145 | 0.147 | -0.411 | -0.363 | -0.374 |
| COCCOC(=O)N1C(=O)[C@@]2(c3ccccc31)[C@H](C(=O)Nc1nc3ccccc3s1)[C@H]1C(=O)O[C@H](c3ccccc3)[C@H](c3ccccc3)N1[C@@H]2c1ccc(OCCO)cc1 | 1.37 | -2.05 | 0.382 | 1.31 | 0.773 | 0.135 | -0.0626 | 0.544 | 0.96 | 1.6 |
| CCCCC=C[C@@H](NC(=O)c1ccco1)c1ccccc1 | -0.244 | -0.502 | 0.0518 | 1.31 | 0.137 | 0.0151 | 0.356 | 0.531 | -0.153 | 1.18 |
| CCOC(=O)[C@H]1C[C@H]2O[C@@]23C[C@H]1C(=O)N1CCCC1[C@@H]3O[Si](C)(C)C(C)(C)C (stereo not given in full) | -0.917 | -0.633 | -0.0688 | -0.821 | -0.392 | -0.184 | -0.138 | -0.202 | -0.132 | -0.789 |
| O=C1O[C@H](c2ccccc2)[C@H](c2ccccc2)N2[C@H]1[C@@H](C(=O)Nc1nc3ccccc3s1)[C@]1(C(=O)Nc3ccccc31)[C@H]2c1ccc(O)cc1 | 1.35 | -1.35 | 0.684 | 0.281 | -0.322 | -0.0903 | -0.138 | -0.0272 | 0.536 | 1.27 |
| COCCCNC(=O)[C@@]1(c2ccc([N+](=O)[O-])cc2)CC(=O)N(CC23CC4CC(CC(C4)C2)C3)[C@@H]1c1ccc(CO)cc1 | 1.37 | -2.47 | 1.13 | -0.121 | -0.548 | -0.109 | -0.0119 | -0.761 | 0.422 | 0.572 |
| COCC1=C2[C@@H](CCc3ccccc3)OB(O)C[C@@H]2[C@@H]2C(=O)N(Cc3ccccc3)C(=O)[C@@H]2C1 | -0.0734 | -0.895 | 0.0192 | -0.222 | -0.112 | -0.0242 | -0.214 | 0.362 | -0.448 | 1.19 |
| COc1ccc([Si](C)(C)[C@H]2[C@H](CCn3cc([C@H](O)c4ccccc4)nn3)O[C@@]3(C(=O)N(Cc4cccc(N5CCC5=O)c4)c4ccccc43)[C@@H]2C)cc1 | -0.268 | -1.73 | 0.183 | 0.318 | 0.193 | -0.114 | 0.0278 | -0.118 | 0.412 | 0.167 |
| CC(c1ccccc1)C(O)C1C=CC2C(=O)NC(=O)C2N1Nc1ccccn1 (stereo not given) | 1.35 | 0.355 | 0.313 | -0.104 | -0.487 | -0.0478 | -0.138 | 0.496 | 0.903 | 0.672 |
| CCOc1cc(C(O)C2C=CC3C(=O)N(c4ccccc4)C(=O)C3N2Nc2ccc([N+](=O)[O-])cc2)ccc1O (stereo not given) | 0.532 | -0.31 | 0.173 | -0.085 | -0.255 | -0.0165 | -0.0849 | -0.489 | 0.0762 | 0.0502 |
| [N-]=[N+]=NCc1ccccc1C[C@]1(C(=O)O)N=C(c2ccc(OCCCO)cc2)O[C@H]1c1ccccc1 | 0.903 | -0.748 | -1.18 | 1.17 | 0.671 | -0.096 | -0.0626 | 1.29 | 3.14 | 0.966 |
